{
  "source": "paper PMC5515408",
  "about": "“Sequence-specific DNA binding by MYC/MAX to low-affinity non-E-box motifs”",
  "note": "Over roughly 4,500 sequences, “log2 normalized fluorescence” has its median near -0.34; the highest 2% begin near 3.3. This excerpt belongs to a sample that is enriched for the highest values.",
  "data": [
    {"target": "MAX:MAX (p21) (human, UniProt P61244-2 1-151)", "sequence (P61244 other isoform, or with tags, fused parts or gaps)": "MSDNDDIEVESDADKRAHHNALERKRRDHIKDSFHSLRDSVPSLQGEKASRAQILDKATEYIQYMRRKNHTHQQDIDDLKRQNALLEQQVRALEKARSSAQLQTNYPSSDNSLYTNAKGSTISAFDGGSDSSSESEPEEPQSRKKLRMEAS", "test": "protein-binding microarray (anti-MAX antibody); PBM: 15 mM Tris-HCl pH 7.5, 100 mM KCl, 0.075% NP40, 7.5 mM beta-mercaptoethanol, 375 ng/ul BSA, 8 ng/ul poly(dA-dT):(dA-dT), 550 ng complex, 60 min, room tempe; high values mean tight binding", "conditions": "protein: recombinant; tags: 6xHis; chain copies: 2; label: 3' end of printed strand (linker) attached to glass slide; dsDNA, one strand shown", "outline": "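Binding is reported as log2 normalized fluorescence. Recombinant His-tagged human MYC:MAX or MAX:MAX dimers expressed in E. coli (550 ng) were incubated with a custom Agilent glass array for 60 min at room temperature in Tris-KCl buffer, pH 7.5, containing NP40, BSA and poly(dA-dT) competitor. The array carried ~5000 unique 12-nt sequences, each spotted in triplicate and made double-stranded by primer extension, and bound protein was detected with anti-MAX and secondary antibodies and scanned at 543 nm.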", "values": [
      {"sequence": "CCGGCTGACACGCGGTCTTAATAGCTAAGATTACTATATCGACG", "binding signal": "3.32 log2 normalized fluorescence"},
      {"sequence": "CCGGCTGCCTCGTGGTATTAATAGCTAAGATTACTATATCGACG", "binding signal": "3.36 log2 normalized fluorescence"},
      {"sequence": "CCGGCTGAACAATCGTATTAATAGCTAAGATTACTATATCGACG", "binding signal": "-0.744 log2 normalized fluorescence"},
      {"sequence": "CCGGCTGAGGGAGCGTATTAATAGCTAAGATTACTATATCGACG", "binding signal": "-0.434 log2 normalized fluorescence"},
      {"sequence": "CCGGCTGACACGTGGAGTTAATAGCTAAGATTACTATATCGACG", "binding signal": "2.99 log2 normalized fluorescence"},
      {"sequence": "CCGGCCGCCACGTGGTATTAATAGCTAAGATTACTATATCGACG", "binding signal": "3.32 log2 normalized fluorescence"},
      {"sequence": "CCGGCTGACATGAGGTATTAATAGCTAAGATTACTATATCGACG", "binding signal": "2.52 log2 normalized fluorescence"},
      {"sequence": "CCGGCGCTCACGTGGTATTAATAGCTAAGATTACTATATCGACG", "binding signal": "3.34 log2 normalized fluorescence"},
      {"sequence": "CCGGCTGACCCAACGTATTAATAGCTAAGATTACTATATCGACG", "binding signal": "-0.297 log2 normalized fluorescence"},
      {"sequence": "CCGGCTGGTACGTGGTCTTAATAGCTAAGATTACTATATCGACG", "binding signal": "1.03 log2 normalized fluorescence"},
      {"sequence": "CCGGCTGACACGTGTGATTAATAGCTAAGATTACTATATCGACG", "binding signal": "3.24 log2 normalized fluorescence"},
      {"sequence": "CCGGCTGACACACGGTCTTAATAGCTAAGATTACTATATCGACG", "binding signal": "1.84 log2 normalized fluorescence"},
      {"sequence": "CCGGCTGACAACACGTATTAATAGCTAAGATTACTATATCGACG", "binding signal": "0.856 log2 normalized fluorescence"},
      {"sequence": "CCGGCCGCCACGTAGTATTAATAGCTAAGATTACTATATCGACG", "binding signal": "1.58 log2 normalized fluorescence"},
      {"sequence": "CCGGCTGGCACGTCGGATTAATAGCTAAGATTACTATATCGACG", "binding signal": "1.33 log2 normalized fluorescence"},
      {"sequence": "CCGGCTGATCATATGTATTAATAGCTAAGATTACTATATCGACG", "binding signal": "1.98 log2 normalized fluorescence"},
      {"sequence": "CCGGCGTTCACGTGGTATTAATAGCTAAGATTACTATATCGACG", "binding signal": "3.37 log2 normalized fluorescence"},
      {"sequence": "CCGGCTGTCACGTGGTATTAATAGCTAAGATTACTATATCGACG", "binding signal": "3.12 log2 normalized fluorescence"},
      {"sequence": "CCGGCTTTCACGTGGTATTAATAGCTAAGATTACTATATCGACG", "binding signal": "3.41 log2 normalized fluorescence"},
      {"sequence": "CCGGCCGACACGTGGTATTAATAGCTAAGATTACTATATCGACG", "binding signal": "3.12 log2 normalized fluorescence"},
      {"sequence": "CCGGCTGACAAAGTGTATTAATAGCTAAGATTACTATATCGACG", "binding signal": "-0.349 log2 normalized fluorescence"},
      {"sequence": "CCGGCATAGTATACAATTTAATAGCTAAGATTACTATATCGACG", "binding signal": "0.0214 log2 normalized fluorescence"},
      {"sequence": "CCGGCTGATACATAGTATTAATAGCTAAGATTACTATATCGACG", "binding signal": "-0.533 log2 normalized fluorescence"},
      {"sequence": "CCGGCTGAGGGTTCGTATTAATAGCTAAGATTACTATATCGACG", "binding signal": "-0.732 log2 normalized fluorescence"},
      {"sequence": "CCGGCTGACACCGTGTATTAATAGCTAAGATTACTATATCGACG", "binding signal": "1.72 log2 normalized fluorescence"},
      {"sequence": "CCGGCGAACACGTAGTATTAATAGCTAAGATTACTATATCGACG", "binding signal": "2.25 log2 normalized fluorescence"},
      {"sequence": "CCGGCAAACACGTGGTATTAATAGCTAAGATTACTATATCGACG", "binding signal": "3.01 log2 normalized fluorescence"},
      {"sequence": "CCGGCTGATTACGTGTATTAATAGCTAAGATTACTATATCGACG", "binding signal": "0.238 log2 normalized fluorescence"},
      {"sequence": "CCGGCTGGCACCTGGTTTTAATAGCTAAGATTACTATATCGACG", "binding signal": "1.82 log2 normalized fluorescence"},
      {"sequence": "CCGGCTAAGACGTGGTATTAATAGCTAAGATTACTATATCGACG", "binding signal": "1.75 log2 normalized fluorescence"},
      {"sequence": "CCGGCTGAGACACTGTATTAATAGCTAAGATTACTATATCGACG", "binding signal": "-0.484 log2 normalized fluorescence"},
      {"sequence": "CCGGCTGGCACGTGGTTTTAATAGCTAAGATTACTATATCGACG", "binding signal": "3.33 log2 normalized fluorescence"},
      {"sequence": "CCGGCTGACACGTGGGTTTAATAGCTAAGATTACTATATCGACG", "binding signal": "3.39 log2 normalized fluorescence"},
      {"sequence": "CCGGCTCCCACGTGGTATTAATAGCTAAGATTACTATATCGACG", "binding signal": "3.4 log2 normalized fluorescence"},
      {"sequence": "CCGGCTGATTCTCAGTATTAATAGCTAAGATTACTATATCGACG", "binding signal": "-0.684 log2 normalized fluorescence"},
      {"sequence": "CCGGCTTACACGTGGTTTTAATAGCTAAGATTACTATATCGACG", "binding signal": "3.22 log2 normalized fluorescence"},
      {"sequence": "CCGGCGTATACGTGGTATTAATAGCTAAGATTACTATATCGACG", "binding signal": "1.62 log2 normalized fluorescence"},
      {"sequence": "CCGGCTGACACGTGGTTTTAATAGCTAAGATTACTATATCGACG", "binding signal": "3.37 log2 normalized fluorescence"},
      {"sequence": "CCGGCGTGCACGTGGTATTAATAGCTAAGATTACTATATCGACG", "binding signal": "3.47 log2 normalized fluorescence"},
      {"sequence": "CCGGCTGACACTACGTATTAATAGCTAAGATTACTATATCGACG", "binding signal": "-0.11 log2 normalized fluorescence"},
      {"sequence": "CCGGCACCCACGTGGTATTAATAGCTAAGATTACTATATCGACG", "binding signal": "3.35 log2 normalized fluorescence"},
      {"sequence": "CCGGCCGACACGTGCTATTAATAGCTAAGATTACTATATCGACG", "binding signal": "3.18 log2 normalized fluorescence"},
      {"sequence": "CCGGCTGATCGTGTGTATTAATAGCTAAGATTACTATATCGACG", "binding signal": "1.12 log2 normalized fluorescence"},
      {"sequence": "CCGGCTCACACGTTTTATTAATAGCTAAGATTACTATATCGACG", "binding signal": "3.25 log2 normalized fluorescence"},
      {"sequence": "CCGGCCAGCACGTGGTATTAATAGCTAAGATTACTATATCGACG", "binding signal": "3.24 log2 normalized fluorescence"},
      {"sequence": "CCGGCTGAAGCCCGGTATTAATAGCTAAGATTACTATATCGACG", "binding signal": "-0.644 log2 normalized fluorescence"},
      {"sequence": "CCGGCTAACACGTGGAATTAATAGCTAAGATTACTATATCGACG", "binding signal": "3.35 log2 normalized fluorescence"},
      {"sequence": "CCGGCTCTCACGTGGTATTAATAGCTAAGATTACTATATCGACG", "binding signal": "3.5 log2 normalized fluorescence"},
      {"sequence": "CCGGCTTAAACGTGTTATTAATAGCTAAGATTACTATATCGACG", "binding signal": "2.7 log2 normalized fluorescence"},
      {"sequence": "CCGGCTGACAAGCAGTATTAATAGCTAAGATTACTATATCGACG", "binding signal": "-0.299 log2 normalized fluorescence"},
      {"sequence": "CCGGCTGACATGTGGCCTTAATAGCTAAGATTACTATATCGACG", "binding signal": "2.99 log2 normalized fluorescence"},
      {"sequence": "CCGGCTCATACGTGGAATTAATAGCTAAGATTACTATATCGACG", "binding signal": "1.28 log2 normalized fluorescence"},
      {"sequence": "CCGGCTGACGGCCCGTATTAATAGCTAAGATTACTATATCGACG", "binding signal": "-0.704 log2 normalized fluorescence"}
    ]}
  ]
}
